Our source for the growth values is PubChem BioAssay (NCI).

Molecules are shown by their SMILES. The panel holds about 83,000 compounds, 20% with a hit somewhere; the sample as a whole holds those more often.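 Method: cells in 96-well plates; compound added at one concentration; 48 h incubation; percent growth measured; values under 10 scored active.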 A number with no mark means an inactive call. Activity calls are given as the source filed them.

Some test systems named below: T-47D breast; BT-549 breast; MDA-MB-435 melanoma; SW-620 colon; MCF7 breast; HCT-116 colon; HCC-2998 colon; KM12 colon.
Common to all, as to test: NCI-60 one-dose screen, 48 h (100 = growth as untreated, 0 = no growth, -100 = all killed)
Conditions in all cases: 10 µM unless noted

`CC(=O)Nc1ccc(C(=O)Nc2cc(-c3ccccc3)ccc2N)cc1`: the growth is 66% in the assay with T-47D breast; 102% in the assay with BT-549 breast; 60.1% in the assay with MDA-MB-435 melanoma; 59.3% with SW-620 colon; 55.6% in the assay on MCF7 breast; 50.1% in the assay on HCT-116 colon. Also, the growth in the assay with HCC-2998 colon is 90.7%; with KM12 colon it was 73.2%.

In the case of `COc1ccc(-c2nc(N/N=C/c3ccco3)nc(N3CCOCC3)c2C#N)cc1`, the growth in the assay with T-47D breast is 54.2%; in the assay on BT-549 breast, 78.5%; in the assay with MDA-MB-435 melanoma, 91.7%; with SW-620 colon, 89.8%; with MCF7 breast it was 35.2%; with HCT-116 colon, 89.1%. Moreover, the growth was 92.2% with HCC-2998 colon and 86.7% with KM12 colon.

With `O=S(=O)(NCCCNc1nccc(-c2c(-c3ccccc3)nc3occn23)n1)c1ccc(Cl)cc1`, the growth in the assay on T-47D breast was 58.9%; with BT-549 breast it was 104%; with MDA-MB-435 melanoma, 64.3%; in the assay on SW-620 colon, 108%; in the assay with MCF7 breast, 60.5%; in the assay with HCT-116 colon, 68.4%. Besides, the growth is 102% in the assay with HCC-2998 colon and 95.7% in the assay on KM12 colon.

As for `CC1=NNC(=O)C1CCC(=O)N/N=C(\C)c1ccc2ccccc2c1` (stereo not given), the growth in the assay with T-47D breast was 146%; in the assay on BT-549 breast, 118%; in the assay with MDA-MB-435 melanoma, 86.5%; with SW-620 colon it was 103%; in the assay with MCF7 breast it was 98.9%; with HCT-116 colon, 92.7%. Further, the growth in the assay with HCC-2998 colon was 107%; in the assay on KM12 colon it was 98.9%.

In the case of `COc1cccc(-c2nc3occn3c2-c2ccnc(NCCCNS(=O)(=O)c3cccc(F)c3)n2)c1`, the growth in the assay with T-47D breast is 29.3%; with BT-549 breast, 96.1%; in the assay with MDA-MB-435 melanoma, 63.2%; with SW-620 colon, 115%; with MCF7 breast, 78.1%; in the assay on HCT-116 colon it was 82%. The growth with HCC-2998 colon was 127%; in the assay with KM12 colon, 92.6%.

Take `CN1CCN(CCCNc2nccc(-c3c(-c4ccc(F)c(O)c4)nc4sccn34)n2)S1(=O)=O`: the growth was 90.1% with T-47D breast; 128% with BT-549 breast; 40.8% in the assay on MDA-MB-435 melanoma; 112% in the assay with SW-620 colon; 85% with MCF7 breast; 75.9% with HCT-116 colon. In addition, the growth with HCC-2998 colon is 108%; in the assay with KM12 colon, 94.3%.

With `O=S(=O)(c1cccc(NC2=Nc3cccc4cccc2c34)c1)N1CCCC1`, the growth with T-47D breast is 44.5%; in the assay on BT-549 breast it was 48%; with MDA-MB-435 melanoma, 29.3%; in the assay on SW-620 colon, 64.4%; in the assay with MCF7 breast, 51.4%; in the assay with HCT-116 colon, 62.8%. For the same compound, the growth in the assay on HCC-2998 colon is 79.5%; in the assay with KM12 colon, 71.7%.

`CC(=O)N1c2ccccc2NC2=C(C(=O)N(Cc3ccccc3)C2(C)C)C1c1ccco1` (stereo not given): the growth in the assay on T-47D breast was 35.1%; in the assay with BT-549 breast, 47.6%; in the assay with MDA-MB-435 melanoma, -56.2% (active); in the assay on SW-620 colon it was 21.7%; in the assay with MCF7 breast, 15.3%; in the assay with HCT-116 colon it was 7.52% (active). For the same compound, the values for the growth in the assay on HCC-2998 colon and in the assay on KM12 colon were 3.73% (active) and 14.8%, respectively.

In the case of `CCCCCCOc1ccc(/C=N/Nc2cc(C)nc3ccc(Br)cc23)cc1`, the growth in the assay with T-47D breast is -11% (active); with BT-549 breast, 106%; with MDA-MB-435 melanoma it was -87.7% (active); in the assay with SW-620 colon, -72.5% (active); with MCF7 breast, -67% (active); in the assay with HCT-116 colon, -66.4% (active). The growth in the assay with HCC-2998 colon is -94.5% (active); in the assay with KM12 colon, -84.7% (active).

Take `COc1ccc(NS(=O)(=O)c2ccc(C)cc2)c([N+](=O)[O-])c1`: the growth is 93.5% in the assay with T-47D breast; 104% with BT-549 breast; 111% with MDA-MB-435 melanoma; 103% in the assay with SW-620 colon; 99.7% in the assay with MCF7 breast; 106% in the assay with HCT-116 colon. Besides, the growth in the assay on HCC-2998 colon was 99.6%; in the assay with KM12 colon, 104%.

Consider `C=C1C(=O)O[C@H]2[C@H]1CC/C(CNC(=O)/C=C/c1ccc(Br)cc1)=C\CC[C@@]1(C)O[C@@H]21`, for which the growth in the assay on T-47D breast was -41.3% (active); in the assay with BT-549 breast, -59.7% (active); in the assay with MDA-MB-435 melanoma it was -47.8% (active); in the assay with SW-620 colon, -78.5% (active); in the assay with MCF7 breast, -66.7% (active); in the assay with HCT-116 colon it was -81.4% (active). In addition, the growth was -92.6% (active) in the assay with HCC-2998 colon and 36.4% in the assay with KM12 colon.

As for `CCN(CC)CCCC(C)Nc1c2c(nc3ccc(OC)cc13)CCCC2` (stereo not given), the growth in the assay on T-47D breast is 113%; in the assay on BT-549 breast, 101%; in the assay on MDA-MB-435 melanoma, 103%; in the assay with SW-620 colon, 103%; in the assay with MCF7 breast it was 91.4%; in the assay on HCT-116 colon it was 73.6%. Further, the figures for the growth in the assay on HCC-2998 colon and in the assay on KM12 colon were 103% and 106%, respectively.

Turning to `O=C1CCCN1c1cccc2cccnc12`, the growth was 97.5% with T-47D breast; 109% in the assay with BT-549 breast; 100% with MDA-MB-435 melanoma; 101% in the assay with SW-620 colon; 93.3% with MCF7 breast; 102% in the assay with HCT-116 colon. The figures for the growth with HCC-2998 colon and in the assay with KM12 colon were 86.7% and 102%, respectively.

On to `O=C1/C(=C/c2ccc(O)cc2)COc2ccc(-c3ccccc3)cc21`, for which the growth in the assay with T-47D breast is 30.8%; with BT-549 breast, 80.9%; in the assay with MDA-MB-435 melanoma, 60.7%; in the assay with SW-620 colon, 76.4%; in the assay with MCF7 breast, 34.2%; in the assay on HCT-116 colon it was 32.1%. Moreover, the figures for the growth in the assay on HCC-2998 colon and in the assay on KM12 colon were 82% and 19.4%, respectively.

Regarding `Cc1nc2sc(C(=O)Nc3ccccc3)c(N)c2cc1C(=O)c1ccc(C(F)(F)F)cc1`, the growth is 97.2% in the assay with T-47D breast; 100% in the assay on BT-549 breast; 94.1% in the assay with MDA-MB-435 melanoma; 99.5% in the assay on SW-620 colon; 90.7% with MCF7 breast; 76.8% in the assay on HCT-116 colon. The growth in the assay on HCC-2998 colon was 104%; in the assay with KM12 colon it was 108%.
